Experimental data from PubChem BioAssay (NCATS).
Records with an inconclusive call do not appear. Unmarked numbers belong to inactive results. The source made the active and inactive calls. The call rests on the fitted dose curve; in most records, active means well fitted inhibition curve with a large enough effect; inconclusive means small, poorly fitted or top-dose-only effect; inactive means flat fitted curve, though single readings scatter.

The compounds below were run against Calcium and integrin-binding protein 1 (Homo sapiens) (UniProt Q99828) (assay: Primary qHTS for Identification of Calcium Integrin Binding Protein 1 (CIB1) Competitor (AID 1508620;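 further: GST tagged CIB1 binding a fluorescein labelled alphaIIb integrin peptide tracer; top concentration of the series differs between compounds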)). Conditions: CIB1-GST / FITC-alphaIIb peptide fluorescence polarization; series mostly up to 114 µM; activity change, negative = inhibition: at the top concentration.
Chain of Calcium and integrin-binding protein 1 (Homo sapiens) (Q99828 whole entry, looked up): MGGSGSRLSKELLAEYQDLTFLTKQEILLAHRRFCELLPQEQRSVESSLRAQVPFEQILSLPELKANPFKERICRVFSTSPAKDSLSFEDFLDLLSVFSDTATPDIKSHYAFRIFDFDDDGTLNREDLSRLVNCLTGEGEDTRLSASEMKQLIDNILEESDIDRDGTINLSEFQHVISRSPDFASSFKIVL
Summary of the method: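 Fluorescence polarization competition: CIB1-GST (1 uM final) preincubated with compound 15 min at room temperature, then FITC-labeled alphaIIb peptide (100 nM final) added for another 15 min. Polarization read at Ex 480/Em 540.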
On the % scale 0 is the no-effect control and ±100 the full control effect.

Going from `Cc1ccc(NS(=O)(=O)c2cc3c(cc2Br)NC(=O)CO3)cc1C` to `CNc1cc2c(cc1S(=O)(=O)Nc1ccc(C)c(C)c1)CCC(=O)N2`, the “activity change, negative = inhibition” value falls from 8.51% to -1.6%.

Going from `Cc1ccc(-c2nnc(N3CCC(C(N)=O)CC3)s2)cc1` to `NC(=O)C1CCN(c2nc(-c3cccc4sc5ccccc5c34)cs2)CC1`, the “activity change, negative = inhibition” value falls from 4.74% to -3.42%.

First: CC(C)(C)OC(=O)N1CCN(c2ccc(NCc3cccc(-c4ccc(C#N)cc4)n3)cc2)CC1
Second: Cc1cc(C)nc(/N=C(\NC#N)N2CCN(c3cccc(C(F)(F)F)c3)CC2)c1
The “activity change, negative = inhibition” value of the first is lower: -0.84% for the first, 0.919% for the second.

Going from `COc1ccc2oc(NC3=NC(c4[nH]ncc4Cl)C4=C(CCCC4=O)N3)nc2c1` (stereo not given) to `Cc1cc2c(s1)c1cnn(Cc3c(Cl)ccc(C)c3F)c(=O)c1n2C`, the “activity change, negative = inhibition” value falls from 1.18% to -13.7%.

Compared with `COc1cc2ncnc(N(C)Cc3csc(C)n3)c2cc1-c1ccc2c(c1)OCO2`, `NCCCNc1ncnc2ccc(-c3ccc4c(c3)OCO4)cc12` is higher in “activity change, negative = inhibition” value: 0.265% for the first, 5.05% for the second.

Compared with `Nc1ccc2c(c1)C(=O)NS2(=O)=O`, `COc1cccc(S(=O)(=O)NC2CCN(C#N)C2)c1` (stereo not given) is higher in “activity change, negative = inhibition” value: 1.28% for the first, 6.45% for the second.

Compared with `O=S(=O)(NC1CCN(S(=O)(=O)c2ccc3c(c2)OCCO3)CC1)c1c(F)cccc1F`, `COc1ccc(S(=O)(=O)NC2CCN(C#N)CC2)cc1` is lower in “activity change, negative = inhibition” value: 0.641% for the first, -0.631% for the second.

Compared with `O=C(CNC(=O)c1ccncc1)OC(C(=O)Nc1cc(C(F)(F)F)ccc1Cl)c1ccccc1` (stereo not given), `COc1cc(Nc2nc(-c3ccncc3)nc3ccccc23)ccc1NS(C)(=O)=O` is higher in “activity change, negative = inhibition” value: 0.363% for the first, 2.02% for the second.

Going from `COc1cccc(C2c3c(ncn(-c4ccc(C(C)(C)C)cc4)c3=N)Oc3ccc4ccccc4c32)c1` (stereo not given) to `Fc1cc(Nc2nc(-c3ccncc3)nc3ccccc23)ccc1-c1ccncc1`, the “activity change, negative = inhibition” value falls from 24.1% to 23.5%.

Compared with `c1nc(N2CCOCC2)c2cc(-c3ccc4c(c3)OCO4)ccc2n1`, `CCOC(=O)c1ccoc1-c1ccc2ncnc(NCc3ccc(C)o3)c2c1` is higher in “activity change, negative = inhibition” value: -2.44% for the first, 0.643% for the second.

First: Cc1cccc(-n2cnc3cc(C(=O)N4CCCCCC4)ccc32)c1
Second: CN(C)c1ccc2nc(NC(=S)N3CCN(c4cccc(C(F)(F)F)c4)CC3)sc2c1
The “activity change, negative = inhibition” value of the first is lower: 2.32% for the first, 3.2% for the second.

Going from `CC(C)c1ccccc1-c1ncc(F)c(NCc2ccc(-c3ccn[nH]3)cc2)n1` to `O=C1c2ccccc2C(=O)c2cc(S(=O)(=O)Nc3cccc4cccnc34)ccc21`, the “activity change, negative = inhibition” value falls from -4.7% to -16.6%.

Going from `Cc1ccc(-c2nccc(=O)n2CC(=O)N(C)C(C)c2ccco2)cc1` (stereo not given) to `CCCCN(C)C(=O)Cn1nc(-c2cccc(C)c2)ccc1=O`, the “activity change, negative = inhibition” value rises from -1.16% to -0.981%.

First: O=C(O)c1ccccc1-c1noc(-c2ccccc2F)n1
Second: C=CCSc1nnc(-c2cccc3ccccc23)o1
The “activity change, negative = inhibition” value of the first is lower: 2.71% for the first, 5.96% for the second.

First: N#Cc1ccc(Nc2nn3c(=O)c4ccccc4nc3s2)cc1
Second: Cc1ccc(NS(=O)(=O)c2ccc(-c3ccccc3)cc2)cc1C
The “activity change, negative = inhibition” value of the first is higher: 9.22% for the first, 4.33% for the second.

First: CC(=O)Nc1sc2c(c1C#N)CCN(C(C)C)C2
Second: CC(C)c1cc2c(s1)c1cnn(Cc3ccccc3F)c(=O)c1n2C
The “activity change, negative = inhibition” value of the first is lower: -4.73% for the first, -0.569% for the second.

Compared with `Cc1cc(C)nc(NC(=S)N2CCN(c3cc(C(F)(F)F)nc(C)n3)CC2)c1`, `COc1cccc(NC(=S)N2CCN(c3ncc(C(F)(F)F)cc3Cl)CC2)n1` is higher in “activity change, negative = inhibition” value: -6.22% for the first, 8.99% for the second.

Going from `Cc1ccnc(NC(=S)N2CCNCC2)c1` to `CCOC(=O)c1ccoc1-c1ccc2ncnc(NCc3ncc[nH]3)c2c1`, the “activity change, negative = inhibition” value rises from -1.7% to -1.65%.

First: COc1ccc(-c2nnc3n2N=C(c2c(OC)cccc2OC)CS3)c(OC)c1
Second: COc1ccc(C2=Nn3c(nnc3-c3ccc(OC)cc3)SC2)cc1
The “activity change, negative = inhibition” value of the first is higher: 3.02% for the first, 2.94% for the second.

In the case of `CCOC(=O)c1[nH]c2c(c1C)C(=O)CC(c1ccco1)C2` (stereo not given), the Potency is reported as “inactive”.
`CC(C)c1ccccc1-c1ncc(F)c(NC2(c3ccc(-c4cccnc4)cc3)CC2)n1` was tested, and the Potency was “inactive”.
